Most compounds without a hit are left out; they make up all but 6.2% or so of the library.
LASV entry inh – qHTS for Inhibitors of binding or entry into cells for Lassa Virus; Lassa virus pseudotype entry inhibition, cell reporter; Potency, µM (highest dose often 37.9 µM), inactives show at the highest dose activity change, negative = inhibition, hits mostly inhibitors; 1.2% of 300,000 active; AID 540256, 2011; calls by dose curve; tested in HEK293 cells; also: potency is read from the fitted curve at half-maximal effect; nearly all actives have a fitted effect of over 50% in size
FMDV antiviral – High Throughput Screening for Foot and Mouth Disease Virus Antivirals | FMDV antiviral cell-based qHTS | Potency, µM (top dose mostly 57.9 µM), for inactives: top-dose activity change, negative = inhibition, most hits filed as inhibitors | 1.2% of 410,000 active; calls by dose curve; tested in HEK293T cells; also: read-out not given here; potency is read from the fitted curve at half-maximal effect; nearly all actives have a fitted effect of over 45% in size
HCMV inh – qHTS Assay for inhibitors of the human cytomegalovirus (HCMV); HFF cells, HCMV-luciferase reporter, 72 h; hits give low values; activity change, negative = inhibition, % at 57.5 µM; 4.5% of 410,000 active; in the data active = activity change below about -60%; inconclusive = no clear call, values can overlap the other calls; inactive = above about -39%
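Compounds were evaluated in HFFs infected with an HCMV luciferase reporter virus (MOI 1 PFU/cell). Luciferase in lysates collected 72 h post infection served as the replication measure.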
MARV entry inh – qHTS for inhibitors of binding or entry into cells for Marburg Virus. Marburg virus pseudotyped entry inhibition, cell reporter. 1.8% of 300,000 active. Potency, µM (doses to about 37.8 µM), inactives show at the top dose activity change, negative = inhibition, hits mostly inhibitors; calls by dose curve; tested in HEK293 cells; also: potency is read from the fitted curve at half-maximal effect
* = called active by the depositor; ? = inconclusive; . = no result shown; ! = a repeat was not active; [ ] = another dose, or the depositor's remark. % is scaled to controls: 0 for no effect and ±100 for the full control effect.

SMILES	LASV entry inh	FMDV antiviral	HCMV inh	MARV entry inh
CC(C)OC(=O)C1CC(C)(O)C(=O)C(C(=O)OC(C)C)C1c1ccc([N+](=O)[O-])cc1 (stereo not drawn)	-16.5%[46.1 µM]	?	-64.3*	?
O=C(NCC1(c2ccccc2)CCCC1)C(=O)Nc1cccc(C(F)(F)F)c1	3.5%[46.1 µM]	-22.2%	24.1	29.7%[46.1 µM]
Cc1c(N=C2NC(=O)/C(=C/c3ccc(O)cc3)S2)c(=O)n(-c2ccccc2)n1C	?	-29.7%	?	?
CC1(C)C(=O)C=C[C@]2(C)C1CC(=O)[C@]1(C)C2CC[C@@]2(C)C(c3ccoc3)OC(=O)C3O[C@@]321 (stereo partly drawn)	.	17.8µM*	.	.
O=C(O)CCC(=O)Nc1ccccc1C(=O)NC1CCCCC1	7.2%	-2.6%	12.1	0.0%
O=[N+]([O-])c1ccc(NC(=S)NCCc2ccc(F)cc2)cc1	?	-15.7%	-97.7*	?
C=CCN1CCc2cc(O)c(O)cc2[C@H](c2ccccc2)C1	.	-1.3%	.	?
COc1ccc(N2CCN(C(=O)CSc3ccc([N+](=O)[O-])cc3)CC2)cc1	5.8%	?	-65.0*	20.0%[46.1 µM]
CCOc1ccc(-c2cc(C(=O)Nc3ccc(C)c(NS(C)(=O)=O)c3)[nH]n2)c(C)c1	.	?	-91.1*	.
CC(=O)N1CCOc2ccc(S(=O)(=O)N3CCCC(C)C3)cc21 (stereo not drawn)	.	-3.1%	0.0	.
CN(C)c1ccc(/C=C/c2cc[n+](C)cc2)cc1	?	-24.5%	-100.9*	?
Cn1nc(C(C)(C)C)c([N+](=O)[O-])c1C(=O)NCCO	0.1%	7.8%	-1.7	1.5%
O=C(CCC1CCCN(C(=O)CCN2CCCCC2=O)C1)NCc1ccccc1F (stereo not drawn)	11.2%[46.1 µM]	7.6%	-105.4*	0.7%[46.1 µM]
CCOC(=O)c1ccc(NC(=O)c2nc[nH]c2C(=O)N[C@@H](CC(C)C)C(=O)OC(C)(C)C)cc1	.	-18.4%	-25.4	.
O=C(O)c1ccccc1-c1ccccc1C(=O)Nc1ccccc1-c1ccccc1	.	7.3%	-1.0	.
O=[N+]([O-])c1cccc(CN2CCN(Cc3ccc(Br)cc3)CC2)c1	.	?	-73.5*	.
COc1cc(C(=O)OCC(=O)Nc2ccc(OC(F)F)cc2)cc(OC)c1OC	?	0.0%	-10.8	?
Cc1ccc(OCCN2CCC2(C)C(=O)NCc2ccc(C(F)(F)F)cc2)cc1 (stereo not drawn)	.	-20.0%	-3.6	.
O=C(COc1ccc(Cl)cc1Cl)Nc1ccccn1	0.517µM*	1.58µM*	-79.6*	?
CCCC(C(=O)NC(C)(C)C)N(Cc1ccc(F)cc1)C(=O)c1snc(C(N)=O)c1N (stereo not drawn)	.	-14.2%	-28.3	.
O=C(COc1ccc(Cl)cc1Cl)Nc1ccc(C(=O)Nc2ccccc2C(=O)O)cc1	.	-1.0%	-28.1	.
Cc1cc(Cl)c2oc(C(=O)N3CCN(c4ccncc4)CC3)c(C)c2c1	?	-15.2%	-40.0	3.55µM*
CN(CC(=O)Nc1ccc(OC(F)(F)F)cc1)C(=O)c1ccc(N2CCCC2=O)cc1	.	?	-69.7*	.
CC1(C)CC2CC(C)(CN2S(=O)(=O)c2ccc(C(=O)Nc3ccc(S(=O)(=O)N4CCOCC4)cc3)cc2)C1 (stereo not drawn)	3.55µM*	-16.5%	-90.5*	2.82µM*
O=C(Cc1cccs1)Nc1nc(-c2ccc(F)cc2F)cs1	1.64µM*	-29.2%	-0.1	?
SMILES	LASV entry inh	FMDV antiviral	HCMV inh	MARV entry inh
O=c1c(Cl)c(Cl)cnn1-c1ccccc1	?	?	-100.0*	25.9µM*
COc1ccc(-n2nc3c(N4CCCC(C(=O)NCc5cccc(F)c5)C4)nnc(C)c3c2C)cc1 (stereo not drawn)	-10.7%[46.1 µM]	-16.2%	-84.1*	.
Cc1ccc(-c2[nH]c(-c3ccc(Cl)cc3)nc2SCC(=O)NCC2CCCO2)cc1 (stereo not drawn)	8.4%	-23.6%	30.9	2.9%
Cc1ccc(N2C(=O)CSC23C(=O)N(CC(=O)Nc2ccc(C(C)C)cc2)c2ccccc23)cc1C (stereo not drawn)	-14.8%[46.1 µM]	-23.4%	24.8	.
NS(=O)(=O)c1cccc(NC(=O)COc2ncnc3c2cnn3-c2ccccc2)c1	?	4.2%	73.9	?
O=C(CSc1oc(-c2ccc(F)cc2)nc1S(=O)(=O)c1ccccc1)NCC1CCCO1 (stereo not drawn)	-19.9%	-12.4%	-63.6*	?
Clc1ccc2noc(-c3ccccc3)c2c1	1.3%	.	14.1	2.2%
Cc1ccc(-n2c(-c3ccc(Br)cc3)c[n+]3c2CCc2ccc4cccnc4c2-3)cc1	6.51µM*	1.12µM*	-104.1*	2.31µM*!
COc1ccc(CCN(C)CCCC(C#N)(c2cc(OC)c(OC)c(OC)c2)C(C)C)cc1OC (stereo not drawn)	?	-0.3%	-31.9	8.91µM*
CC(=O)c1cccc(NC(=O)c2ccc(N(Cc3ccccc3)S(C)(=O)=O)cc2)c1	0.5%	31.6µM*	5.5	-23.1%
Cc1cc(C)cc(NC(=O)Cn2c(=O)n(-c3ccc(C)c(C)c3)c(=O)c3oc4ccccc4c32)c1	-2.3%[46.1 µM]	1.1%	-10.4	.
S=C(N/N=C/c1ccccc1Cl)Nc1cccc(Cl)c1Cl	.	-5.4%	-65.2*	.
COc1cc(S(=O)(=O)N2CCC(O)(c3cccc(C(F)(F)F)c3)CC2)ccc1-n1cnnn1	0.0%	.	-27.4	1.5%

From PubChem
